Data on two compounds can be found in ChEMBL document CHEMBL1961873, “Compounds: GSK PKIS; Assays: Nanosyn kinase panel” (2012).

Test [1] has as its target T1, Inhibitor of nuclear factor kappa-B kinase subunit epsilon (Homo sapiens) (UniProt Q14164).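 Note: reported values are averaged percent inhibition figures against human IKKε.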
T1 sequence (whole entry): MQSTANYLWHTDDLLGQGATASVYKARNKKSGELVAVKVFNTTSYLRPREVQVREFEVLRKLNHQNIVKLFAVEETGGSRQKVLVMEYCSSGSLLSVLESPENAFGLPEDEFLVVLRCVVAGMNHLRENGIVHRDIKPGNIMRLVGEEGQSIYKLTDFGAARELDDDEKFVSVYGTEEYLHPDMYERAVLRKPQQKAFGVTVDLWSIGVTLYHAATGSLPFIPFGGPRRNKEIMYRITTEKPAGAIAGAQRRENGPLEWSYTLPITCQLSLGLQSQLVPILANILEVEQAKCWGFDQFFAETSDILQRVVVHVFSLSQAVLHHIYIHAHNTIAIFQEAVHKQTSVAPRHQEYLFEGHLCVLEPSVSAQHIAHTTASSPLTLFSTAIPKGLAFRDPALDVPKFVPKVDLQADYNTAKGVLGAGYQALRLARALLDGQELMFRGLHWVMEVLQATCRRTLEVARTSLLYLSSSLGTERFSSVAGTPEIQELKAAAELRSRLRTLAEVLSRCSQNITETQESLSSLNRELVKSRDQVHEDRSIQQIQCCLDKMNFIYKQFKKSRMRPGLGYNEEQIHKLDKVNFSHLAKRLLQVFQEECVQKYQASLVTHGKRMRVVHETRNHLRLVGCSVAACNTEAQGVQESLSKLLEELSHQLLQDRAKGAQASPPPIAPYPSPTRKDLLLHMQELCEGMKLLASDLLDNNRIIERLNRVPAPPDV
The following applies: at 1 µM.

Test [2] deals with T2, Serine/threonine-protein kinase Nek1 (Homo sapiens) (UniProt Q96PY6).
T2 sequence (whole entry): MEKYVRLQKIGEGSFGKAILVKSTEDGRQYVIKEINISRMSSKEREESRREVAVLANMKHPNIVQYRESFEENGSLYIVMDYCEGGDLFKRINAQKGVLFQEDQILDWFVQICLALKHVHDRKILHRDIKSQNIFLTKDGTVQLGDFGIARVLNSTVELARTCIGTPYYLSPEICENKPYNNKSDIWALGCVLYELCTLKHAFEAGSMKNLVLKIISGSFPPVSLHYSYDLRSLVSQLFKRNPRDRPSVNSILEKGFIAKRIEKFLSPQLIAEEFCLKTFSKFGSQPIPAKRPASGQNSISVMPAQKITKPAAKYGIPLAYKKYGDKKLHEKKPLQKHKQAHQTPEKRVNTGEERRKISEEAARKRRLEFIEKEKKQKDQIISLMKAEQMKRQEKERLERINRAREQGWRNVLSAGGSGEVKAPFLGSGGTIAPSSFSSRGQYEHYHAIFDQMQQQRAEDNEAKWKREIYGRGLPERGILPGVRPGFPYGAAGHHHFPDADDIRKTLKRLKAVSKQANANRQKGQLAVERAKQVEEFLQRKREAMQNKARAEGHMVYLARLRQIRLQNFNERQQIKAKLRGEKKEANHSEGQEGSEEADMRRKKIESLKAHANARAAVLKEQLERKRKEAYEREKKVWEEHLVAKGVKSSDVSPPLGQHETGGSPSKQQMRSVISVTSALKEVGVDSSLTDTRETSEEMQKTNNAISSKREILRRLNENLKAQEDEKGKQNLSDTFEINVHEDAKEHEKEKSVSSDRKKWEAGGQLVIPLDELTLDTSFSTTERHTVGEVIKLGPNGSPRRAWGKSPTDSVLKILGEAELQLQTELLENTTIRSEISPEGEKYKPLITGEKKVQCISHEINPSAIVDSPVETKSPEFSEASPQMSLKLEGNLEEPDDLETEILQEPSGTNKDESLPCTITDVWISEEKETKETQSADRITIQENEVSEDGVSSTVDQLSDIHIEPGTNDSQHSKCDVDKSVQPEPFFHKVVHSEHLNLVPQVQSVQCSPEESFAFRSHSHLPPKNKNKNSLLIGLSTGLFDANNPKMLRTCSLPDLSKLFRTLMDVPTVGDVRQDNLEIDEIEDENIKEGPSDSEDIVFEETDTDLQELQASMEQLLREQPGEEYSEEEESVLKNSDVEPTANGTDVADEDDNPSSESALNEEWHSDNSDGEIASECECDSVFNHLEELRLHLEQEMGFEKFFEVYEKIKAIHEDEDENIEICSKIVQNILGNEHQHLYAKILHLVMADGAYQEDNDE
The conditions noted are these: at 0.1 µM.

Test [3] concerns the target T2, Serine/threonine-protein kinase Nek1 (Homo sapiens). The following applies: at 1 µM.
For test [4], the target named is T3, Serine/threonine-protein kinase Nek2 (Homo sapiens) (UniProt P51955).
T3 sequence (whole entry): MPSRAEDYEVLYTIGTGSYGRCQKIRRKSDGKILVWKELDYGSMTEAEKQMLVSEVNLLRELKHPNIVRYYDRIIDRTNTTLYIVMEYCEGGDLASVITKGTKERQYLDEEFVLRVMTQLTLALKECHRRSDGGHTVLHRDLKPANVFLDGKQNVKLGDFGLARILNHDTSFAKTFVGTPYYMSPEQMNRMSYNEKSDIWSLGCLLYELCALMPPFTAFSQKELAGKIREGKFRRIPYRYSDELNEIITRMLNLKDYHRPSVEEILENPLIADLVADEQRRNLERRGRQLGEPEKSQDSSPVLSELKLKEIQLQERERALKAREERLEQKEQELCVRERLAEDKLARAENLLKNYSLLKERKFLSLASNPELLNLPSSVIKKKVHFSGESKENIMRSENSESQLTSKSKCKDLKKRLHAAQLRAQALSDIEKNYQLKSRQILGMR
The following applies: at 0.1 µM.

For test [5], the target named is T3, Serine/threonine-protein kinase Nek2 (Homo sapiens). The following applies: at 1 µM.
Test [6] addresses Serine/threonine-protein kinase Nek6 (Homo sapiens) (UniProt Q9HC98). The following applies: at 0.1 µM.
Test [7] has the same target. The conditions noted are these: at 1 µM.
Test [8] addresses Serine/threonine-protein kinase Nek7 (Homo sapiens) (UniProt Q8TDX7). The conditions noted are these: at 0.1 µM.
The target is the same in test [9]. The conditions noted are these: at 1 µM.
In test [10] the target is T4, Serine/threonine-protein kinase Nek9 (Homo sapiens) (UniProt Q8TD19).
T4 sequence (whole entry): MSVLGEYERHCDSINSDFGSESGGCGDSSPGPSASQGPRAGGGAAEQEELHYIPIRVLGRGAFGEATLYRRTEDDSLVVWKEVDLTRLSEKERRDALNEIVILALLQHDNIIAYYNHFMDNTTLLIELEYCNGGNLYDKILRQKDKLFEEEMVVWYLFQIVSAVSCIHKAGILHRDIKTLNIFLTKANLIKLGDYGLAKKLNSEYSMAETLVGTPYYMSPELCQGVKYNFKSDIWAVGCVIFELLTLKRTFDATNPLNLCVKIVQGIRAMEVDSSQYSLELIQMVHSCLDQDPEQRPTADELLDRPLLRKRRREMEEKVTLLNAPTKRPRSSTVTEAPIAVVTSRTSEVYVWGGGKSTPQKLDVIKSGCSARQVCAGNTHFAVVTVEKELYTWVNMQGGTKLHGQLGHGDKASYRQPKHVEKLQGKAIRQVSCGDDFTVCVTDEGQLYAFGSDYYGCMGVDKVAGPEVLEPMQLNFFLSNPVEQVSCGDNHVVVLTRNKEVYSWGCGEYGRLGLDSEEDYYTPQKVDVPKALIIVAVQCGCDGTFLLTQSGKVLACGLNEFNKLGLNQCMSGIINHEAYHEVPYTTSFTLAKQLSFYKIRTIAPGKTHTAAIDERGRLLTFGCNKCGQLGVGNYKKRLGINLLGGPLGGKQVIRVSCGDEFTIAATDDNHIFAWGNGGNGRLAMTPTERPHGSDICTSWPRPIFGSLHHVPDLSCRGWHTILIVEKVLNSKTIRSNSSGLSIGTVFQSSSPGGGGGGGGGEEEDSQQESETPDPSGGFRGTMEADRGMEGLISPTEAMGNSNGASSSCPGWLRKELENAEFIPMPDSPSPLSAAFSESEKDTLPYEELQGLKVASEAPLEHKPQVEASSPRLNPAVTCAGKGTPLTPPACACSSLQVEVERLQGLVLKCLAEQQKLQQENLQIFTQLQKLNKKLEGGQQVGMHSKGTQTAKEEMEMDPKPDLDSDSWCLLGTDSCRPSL
The following applies: at 0.1 µM.

The target in test [11] is T4, Serine/threonine-protein kinase Nek9 (Homo sapiens). The conditions noted are these: at 1 µM.
For test [12], the target named is Serine/threonine-protein kinase PLK1 (Homo sapiens) (UniProt P53350). The following applies: at 0.1 µM.
Test [13] has the same target. The following applies: at 1 µM.
Test [14] addresses T5, Dual specificity protein kinase TTK (Homo sapiens) (UniProt P33981).
T5 sequence (whole entry): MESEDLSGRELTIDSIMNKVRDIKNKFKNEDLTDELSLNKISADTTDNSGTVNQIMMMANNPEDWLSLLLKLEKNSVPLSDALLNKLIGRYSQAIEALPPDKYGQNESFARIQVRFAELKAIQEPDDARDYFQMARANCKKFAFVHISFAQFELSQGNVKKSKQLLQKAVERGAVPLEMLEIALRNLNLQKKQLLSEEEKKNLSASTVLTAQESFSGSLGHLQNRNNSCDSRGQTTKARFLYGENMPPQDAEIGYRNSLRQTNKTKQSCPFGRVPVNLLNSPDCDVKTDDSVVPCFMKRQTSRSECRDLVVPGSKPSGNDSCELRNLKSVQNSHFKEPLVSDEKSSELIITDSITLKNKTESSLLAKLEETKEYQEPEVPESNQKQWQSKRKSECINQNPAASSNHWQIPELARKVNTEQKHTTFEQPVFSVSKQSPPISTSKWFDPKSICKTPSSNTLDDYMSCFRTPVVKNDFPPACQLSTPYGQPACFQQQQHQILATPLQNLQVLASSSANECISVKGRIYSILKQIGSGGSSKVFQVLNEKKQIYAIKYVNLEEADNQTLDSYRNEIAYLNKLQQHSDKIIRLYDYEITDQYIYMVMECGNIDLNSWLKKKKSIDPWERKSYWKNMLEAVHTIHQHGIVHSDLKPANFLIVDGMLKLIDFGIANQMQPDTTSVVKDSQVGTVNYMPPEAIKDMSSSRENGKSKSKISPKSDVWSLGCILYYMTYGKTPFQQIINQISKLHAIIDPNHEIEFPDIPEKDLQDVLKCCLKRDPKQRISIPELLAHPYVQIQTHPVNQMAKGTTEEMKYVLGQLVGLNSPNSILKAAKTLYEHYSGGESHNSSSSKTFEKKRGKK
The conditions noted are these: at 0.1 µM.

The subject of test [15] is T6, Receptor-type tyrosine-protein kinase FLT3 (Homo sapiens), P36888 [D835Y].
T6 sequence (whole entry): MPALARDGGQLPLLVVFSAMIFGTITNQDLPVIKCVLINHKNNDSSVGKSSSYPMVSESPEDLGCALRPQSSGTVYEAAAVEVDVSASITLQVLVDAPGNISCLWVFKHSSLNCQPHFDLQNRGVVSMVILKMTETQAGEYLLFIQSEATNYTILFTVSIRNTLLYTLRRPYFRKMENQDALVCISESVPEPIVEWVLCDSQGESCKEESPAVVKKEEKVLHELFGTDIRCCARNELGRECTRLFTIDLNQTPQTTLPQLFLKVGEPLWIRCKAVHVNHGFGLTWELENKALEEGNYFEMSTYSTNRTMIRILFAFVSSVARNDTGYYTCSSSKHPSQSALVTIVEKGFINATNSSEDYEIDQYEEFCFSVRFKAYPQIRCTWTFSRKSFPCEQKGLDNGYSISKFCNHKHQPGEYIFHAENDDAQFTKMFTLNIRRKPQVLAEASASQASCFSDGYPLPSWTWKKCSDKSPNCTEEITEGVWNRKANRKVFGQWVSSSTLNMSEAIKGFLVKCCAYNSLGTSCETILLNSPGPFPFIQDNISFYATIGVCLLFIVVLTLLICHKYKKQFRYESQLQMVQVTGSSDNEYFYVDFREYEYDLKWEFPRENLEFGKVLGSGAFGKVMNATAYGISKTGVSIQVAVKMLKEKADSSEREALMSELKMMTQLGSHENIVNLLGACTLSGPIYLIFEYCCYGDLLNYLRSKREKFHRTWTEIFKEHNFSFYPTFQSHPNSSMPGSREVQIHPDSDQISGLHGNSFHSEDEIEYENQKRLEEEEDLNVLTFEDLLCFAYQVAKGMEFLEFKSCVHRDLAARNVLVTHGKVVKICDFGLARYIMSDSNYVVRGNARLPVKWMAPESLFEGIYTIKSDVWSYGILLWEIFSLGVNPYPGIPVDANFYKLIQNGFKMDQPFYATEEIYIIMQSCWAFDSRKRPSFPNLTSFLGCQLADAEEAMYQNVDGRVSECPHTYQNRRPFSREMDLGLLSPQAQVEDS
The conditions noted are these: at 1 µM.

The target of test [16] is Vascular endothelial growth factor receptor 3 (Homo sapiens) (UniProt P35916). The following applies: at 0.1 µM.
Test [17] has the same target. The conditions noted are these: at 1 µM.
Test [18] addresses Macrophage colony-stimulating factor 1 receptor (Homo sapiens) (UniProt P07333). The following applies: at 0.1 µM.
The target is the same in test [19]. The following applies: at 1 µM.
Test [20] deals with Tyrosine-protein kinase Fyn (Homo sapiens) (UniProt P06241). The following applies: at 0.1 µM.
Tyrosine-protein kinase Fyn (Homo sapiens), sequence (P06241 2-537 limits assumed): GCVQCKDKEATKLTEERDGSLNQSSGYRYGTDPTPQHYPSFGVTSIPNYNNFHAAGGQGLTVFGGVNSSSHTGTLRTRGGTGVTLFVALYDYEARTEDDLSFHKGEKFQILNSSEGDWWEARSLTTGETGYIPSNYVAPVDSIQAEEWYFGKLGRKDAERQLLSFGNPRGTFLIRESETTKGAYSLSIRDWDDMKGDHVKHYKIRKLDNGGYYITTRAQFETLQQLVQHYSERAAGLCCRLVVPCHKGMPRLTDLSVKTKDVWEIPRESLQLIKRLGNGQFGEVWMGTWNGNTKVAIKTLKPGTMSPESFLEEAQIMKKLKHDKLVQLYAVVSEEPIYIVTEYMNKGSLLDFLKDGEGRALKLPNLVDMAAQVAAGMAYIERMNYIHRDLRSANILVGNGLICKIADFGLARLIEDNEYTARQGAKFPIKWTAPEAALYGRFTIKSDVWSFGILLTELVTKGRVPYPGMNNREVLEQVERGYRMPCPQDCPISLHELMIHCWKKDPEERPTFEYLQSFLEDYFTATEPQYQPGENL

Vascular endothelial growth factor receptor 3 (Homo sapiens), sequence (P35916 whole entry): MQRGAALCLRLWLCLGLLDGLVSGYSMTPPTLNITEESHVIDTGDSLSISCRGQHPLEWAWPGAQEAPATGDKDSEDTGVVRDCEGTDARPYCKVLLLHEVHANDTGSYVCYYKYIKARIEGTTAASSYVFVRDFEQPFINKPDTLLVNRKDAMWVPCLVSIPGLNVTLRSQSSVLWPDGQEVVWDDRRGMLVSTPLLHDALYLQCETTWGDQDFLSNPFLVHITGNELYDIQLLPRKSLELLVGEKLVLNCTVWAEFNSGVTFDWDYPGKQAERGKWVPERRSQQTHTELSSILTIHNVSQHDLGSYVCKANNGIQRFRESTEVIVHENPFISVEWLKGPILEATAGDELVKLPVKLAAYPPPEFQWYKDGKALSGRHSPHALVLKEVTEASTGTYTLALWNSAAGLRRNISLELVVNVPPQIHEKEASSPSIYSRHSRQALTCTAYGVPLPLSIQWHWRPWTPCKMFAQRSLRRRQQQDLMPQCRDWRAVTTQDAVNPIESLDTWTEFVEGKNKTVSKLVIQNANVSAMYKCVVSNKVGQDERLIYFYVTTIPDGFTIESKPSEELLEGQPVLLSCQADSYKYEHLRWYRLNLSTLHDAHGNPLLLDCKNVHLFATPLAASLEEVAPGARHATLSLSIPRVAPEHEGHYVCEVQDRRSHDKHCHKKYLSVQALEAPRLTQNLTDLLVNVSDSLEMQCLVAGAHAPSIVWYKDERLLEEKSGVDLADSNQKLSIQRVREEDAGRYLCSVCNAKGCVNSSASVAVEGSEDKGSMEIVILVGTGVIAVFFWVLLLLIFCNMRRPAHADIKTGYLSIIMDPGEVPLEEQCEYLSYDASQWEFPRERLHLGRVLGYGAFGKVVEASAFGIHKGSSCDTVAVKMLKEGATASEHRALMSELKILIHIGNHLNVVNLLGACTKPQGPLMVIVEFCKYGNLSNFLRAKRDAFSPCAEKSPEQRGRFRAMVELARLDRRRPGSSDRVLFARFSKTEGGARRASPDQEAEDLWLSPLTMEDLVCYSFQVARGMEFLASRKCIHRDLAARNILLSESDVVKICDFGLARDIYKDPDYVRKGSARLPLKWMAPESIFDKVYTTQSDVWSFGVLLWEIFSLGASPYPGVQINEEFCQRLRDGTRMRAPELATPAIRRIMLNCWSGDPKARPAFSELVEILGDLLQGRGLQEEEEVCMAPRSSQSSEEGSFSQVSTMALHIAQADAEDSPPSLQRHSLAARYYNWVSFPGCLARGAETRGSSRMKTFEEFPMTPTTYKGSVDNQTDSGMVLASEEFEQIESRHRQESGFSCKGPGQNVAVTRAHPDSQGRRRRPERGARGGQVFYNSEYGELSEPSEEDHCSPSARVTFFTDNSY
Serine/threonine-protein kinase Nek6 (Homo sapiens), sequence (Q9HC98 whole entry): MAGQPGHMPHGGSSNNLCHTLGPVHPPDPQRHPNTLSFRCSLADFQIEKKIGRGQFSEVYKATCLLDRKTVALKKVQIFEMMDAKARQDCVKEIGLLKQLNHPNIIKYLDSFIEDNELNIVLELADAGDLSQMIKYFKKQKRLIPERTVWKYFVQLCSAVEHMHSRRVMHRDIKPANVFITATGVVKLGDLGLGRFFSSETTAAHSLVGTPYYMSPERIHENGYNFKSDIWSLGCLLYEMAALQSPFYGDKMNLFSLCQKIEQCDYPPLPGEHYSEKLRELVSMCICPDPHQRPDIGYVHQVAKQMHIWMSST
Macrophage colony-stimulating factor 1 receptor (Homo sapiens), sequence (P07333 whole entry): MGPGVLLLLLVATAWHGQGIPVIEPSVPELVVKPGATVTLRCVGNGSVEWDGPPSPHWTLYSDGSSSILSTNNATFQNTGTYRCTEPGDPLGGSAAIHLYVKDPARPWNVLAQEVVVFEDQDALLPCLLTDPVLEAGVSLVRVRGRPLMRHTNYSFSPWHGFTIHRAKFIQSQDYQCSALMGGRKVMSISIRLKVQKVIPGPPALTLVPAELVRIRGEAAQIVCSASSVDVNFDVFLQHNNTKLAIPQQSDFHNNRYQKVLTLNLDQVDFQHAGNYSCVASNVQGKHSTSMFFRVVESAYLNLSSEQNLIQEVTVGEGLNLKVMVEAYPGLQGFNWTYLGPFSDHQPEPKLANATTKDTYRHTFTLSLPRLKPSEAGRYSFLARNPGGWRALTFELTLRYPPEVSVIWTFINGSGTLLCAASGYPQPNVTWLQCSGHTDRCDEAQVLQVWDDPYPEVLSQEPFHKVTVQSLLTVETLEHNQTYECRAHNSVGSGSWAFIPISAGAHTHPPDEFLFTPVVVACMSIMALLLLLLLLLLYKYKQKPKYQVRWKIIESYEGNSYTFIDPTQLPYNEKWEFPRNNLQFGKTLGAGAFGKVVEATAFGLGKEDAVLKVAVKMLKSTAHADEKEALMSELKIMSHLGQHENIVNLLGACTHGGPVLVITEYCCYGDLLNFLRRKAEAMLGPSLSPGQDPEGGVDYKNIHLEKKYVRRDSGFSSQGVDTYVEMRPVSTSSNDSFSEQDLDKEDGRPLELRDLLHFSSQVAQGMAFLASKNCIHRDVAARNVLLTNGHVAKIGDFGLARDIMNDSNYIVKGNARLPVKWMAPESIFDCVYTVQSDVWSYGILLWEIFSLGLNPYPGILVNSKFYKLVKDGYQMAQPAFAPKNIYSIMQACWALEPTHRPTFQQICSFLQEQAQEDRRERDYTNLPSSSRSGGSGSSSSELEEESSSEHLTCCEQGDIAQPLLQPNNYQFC
Serine/threonine-protein kinase PLK1 (Homo sapiens), sequence (P53350 whole entry): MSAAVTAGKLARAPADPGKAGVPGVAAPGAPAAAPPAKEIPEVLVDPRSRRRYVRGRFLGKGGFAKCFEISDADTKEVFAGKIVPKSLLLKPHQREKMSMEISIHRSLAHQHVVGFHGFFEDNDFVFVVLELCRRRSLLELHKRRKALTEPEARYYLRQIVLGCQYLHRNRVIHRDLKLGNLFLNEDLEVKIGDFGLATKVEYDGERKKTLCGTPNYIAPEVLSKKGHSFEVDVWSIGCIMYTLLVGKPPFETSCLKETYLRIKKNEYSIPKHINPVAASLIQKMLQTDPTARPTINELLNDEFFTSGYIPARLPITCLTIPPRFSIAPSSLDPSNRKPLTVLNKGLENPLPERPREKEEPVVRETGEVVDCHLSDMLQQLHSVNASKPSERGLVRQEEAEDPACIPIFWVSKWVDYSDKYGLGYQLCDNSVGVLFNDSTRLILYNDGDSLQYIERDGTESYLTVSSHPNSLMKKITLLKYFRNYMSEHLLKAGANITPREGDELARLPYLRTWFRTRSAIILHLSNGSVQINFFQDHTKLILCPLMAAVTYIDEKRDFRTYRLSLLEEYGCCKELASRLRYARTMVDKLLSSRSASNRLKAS
Serine/threonine-protein kinase Nek7 (Homo sapiens), sequence (Q8TDX7 whole entry, looked up): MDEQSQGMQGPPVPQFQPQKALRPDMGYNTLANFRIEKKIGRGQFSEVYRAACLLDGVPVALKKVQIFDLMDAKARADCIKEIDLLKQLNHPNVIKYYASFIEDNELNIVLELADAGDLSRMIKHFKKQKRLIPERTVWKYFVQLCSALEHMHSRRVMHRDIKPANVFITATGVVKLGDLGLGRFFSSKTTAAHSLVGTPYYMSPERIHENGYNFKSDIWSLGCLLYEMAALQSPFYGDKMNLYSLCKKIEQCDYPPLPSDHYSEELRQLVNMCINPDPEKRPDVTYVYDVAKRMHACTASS

Turning to `COc1cc(Nc2ncc(-c3ccccc3)o2)cc(OC)c1`, the inhibition (as a rule, the drop in the measured response relative to a control, in per cent) was determined as 10.9% in test [1]; 1.83% in test [2]; 4.11% in test [3]; 5.36% in test [4]; 5.95% in [5]; 3.13% in test [6]. Also, the inhibition turned out to be 1.56% in test [7]; 3.14% in test [8]; 5.01% in test [9]; 10.4% in [10]; 7.35% in test [11]; 4.62% in [12]. The inhibition in test [13] was 2.5%; in [14], 10%; in test [15], 36.7%; in test [16] it was 1.25%; in test [17] it was 9.4%; in [18], 14.5%. Further, the inhibition was determined as 56.3% in test [19] and 2.7% in test [20].

As to `Cc1cc(O)cc(C)c1/C=C/c1cncc(C(=O)OC(C)(C)C)c1`, the inhibition in [1] stood at 91.7%; in test [2] it was 2.47%; in test [3], 4.15%; in test [4] it was 3.29%; in test [5], 2.53%; in [6], 1.87%. Moreover, the inhibition in [7] is 2.59%; in [8], -2.32%; in [9] it was 3.53%; in test [10], 8.55%; in test [11], 2.6%; in test [12], 0.53%. Moreover, the inhibition in test [13] was determined as 2.82%; in [14], 6.3%; in [15] it was 2.14%; in [16], 1.44%; in test [17] it was 1.34%; in test [18] it was 7.66%. Also, the results for the inhibition in test [19] and in [20] were 38.6% and 8.16%, respectively.
